# PMK inhibit: S. pneumoniae PMK inhibition | purified PMK, PK/LDH-coupled NADH absorbance 340 nm | 65,000 compounds, 0.49% hits | inhibition, % at 10 µM;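 active = top-ranked compounds by inhibition in the single 10 µM screen, taking a fixed number of the strongest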
# Spn DPM-DC inh: blocks S. pneumoniae diphosphomevalonate decarboxylase; purified DPM-DC, PK/LDH coupled NADH fluorescence; calls only at 10 µM; 65,000 compounds, 0.49% hits; AID 556;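 active = the 320 compounds with the highest percent inhibition in the single-dose primary screen, excluding strongly autofluorescent ones, cut at about 32% in these data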;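 also: kinetic rate of NADH fluorescence loss reporting ADP formed by the decarboxylase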
# A340 absorber: compound absorbs light at 340 nm; compound absorbance at 340 nm, fold over control; fold change at 10 µM; 65,000 tested, under 10 active; AID 708;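 active = at 10 µM dose, initial 340 nm absorbance at least 2 fold that of control wells; inactive = change under 2 fold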;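 also: initial absorbance extrapolated from kinetic A340 decline of NADH oxidation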
# Spn MK inh: inhibitors of Streptococcus pneumoniae mevalonate kinase; purified MK, PK/LDH-coupled NADH absorbance 340 nm; inhibition, % at 10 µM; 65,000 compounds, 0.48% hits;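 active = ranked among the strongest by inhibition in the single 10 µM screen, a fixed top-ranked set picked for dose follow-up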
# Autofluor 339: intrinsic fluorescence of library compounds, ex339/em460 – biochemical, MLSMR library, data from DPM-DC assay, artefact control, profiling panel | 65,000 compounds, 5.5% hits | fluorescence fold increase at 10 µM | compound autofluorescence, ex339/em460 nm, NADH buffer; stronger effect = higher value; 1 = no-compound wells, NADH background | AID 709;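 active = at 10 µM, mean starting fluorescence two-fold or more over control wells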;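 also: signal is the first read of a kinetic run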
# NADH coupling: inhibitors of enzymes used to reach an NAD/NADH endpoint. coupled PK/LDH NADH assays, four targets. IC50, µM (doses to about 10 µM). 65,000 compounds, 0.02% hits. AID 774;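 active = single-dose screening hits from any of four coupled enzyme assays that gave an IC50 when retested across doses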;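 also: the DPM-DC format reads NADH fluorescence rather than 340 nm absorbance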
# A number is an active result; 0 = inactive; - = not tested or not shown; + = active, no number. A selection: hits, their analogues and other compounds. The true share with any hit is near 6.8%.
SMILES,PMK inhibit,Spn DPM-DC inh,A340 absorber,Spn MK inh,Autofluor 339,NADH coupling
CCc1cc2c(=O)c(-c3nc4ccccc4[nH]3)coc2c(CN2CCC(C)CC2)c1O,0,0,0,0,0,0
Cc1ccc(-n2ncc3c(=O)n(CC(=O)Nc4cccc(Cl)c4)cnc32)cc1C,0,0,0,0,2.7,0
O=C(c1ccc(F)cc1)N1CCC(N2CCCCCC2)CC1,0,+,0,78.0,0,0
CCOC(=O)C1CCN(C(=O)CSC2=NCCS2)CC1,0,0,0,0,0,0
CCN1CCN(C(=O)c2cc3cc4cc(OC)ccc4nc3s2)CC1,0,0,0,0,2.77,0
Cc1cc(NC(=O)c2cc(-c3cccs3)nc3ccccc23)no1,0,-,0,0,2.05,0
Cc1cc2oc(=O)cc(C)c2cc1NC(=O)CCC(=O)O,0,0,0,0,2.5,0
CCN(CC)c1ccc(/C=N/n2nnnc2N)c(O)c1,0,0,0,0,0,0
Cc1nnc(SCc2cccs2)[nH]c1=O,0,0,0,0,0,0
COC(=O)c1[nH]c2ccc(C)cc2c1NC(=O)CN1CCCCC1C (stereo not drawn),0,0,0,0,2.3,0
Cc1ccc(C2NC(=O)c3c(sc4c3CCN(C)C4)N2)o1 (stereo not drawn),0,0,0,0,0,0
CCOC(=O)c1sc(NC(=O)c2noc3c2CCCC3)c(C(=O)OCC)c1C,0,-,0,0,2.1,0
O=c1[nH]c2cc(Cl)cc(Cl)c2[nH]c1=O,0,0,0,0,2.5,0
CCCn1c(=NC(=O)c2ccncc2)c(C#N)cc2c(=O)n3cccc(C)c3nc21,0,-,0,0,3.6,0
CCCNC(=O)N1CCN(c2nc(C(C)C)c3c(c2C#N)CC(C)(C)OC3)CC1,0,0,0,0,0,0
Cc1ccc(Cn2c(=S)[nH]c3ccc(N4CCOCC4)cc3c2=O)o1,0,0,0,0,2.8,0
N#Cc1c(NCCCO)nc(NCc2ccccc2)c2c1CCN(Cc1ccccc1)C2,0,+,0,0,2.42,0
COc1ccc(C(=O)Nc2c(N)nc(SCC(=O)N3CCCCCC3)[nH]c2=O)cc1OC,0,0,0,0,0,0
COc1ccc(OCCC(=O)Nc2cc(C)on2)cc1,0,0,0,0,0,0
COc1ccc(C(=O)Nc2ccc(N3CCN(c4ccc(OC)cc4)CC3)c(C#N)c2)cc1,0,-,0,0,5.12,0
CCC(C)NC(=O)CSC1=Nc2ccccc2C2=NC(CC(=O)NCc3ccc(F)cc3)C(=O)N12 (stereo not drawn),0,0,0,0,2.83,0
Nc1c(S(=O)(=O)c2ccccc2)c2nc3ccccc3nc2n1/N=C/c1cccc(O)c1,0,-,0,0,3.7,0
CN(C)c1oc(-c2ccc(OCc3ccccc3)cc2)nc1C#N,0,-,0,0,3.88,0
Cn1c(C(=O)NCCCN2CCN(c3ccc(F)cc3)CC2)cc2c(=O)n(C)c3ccccc3c21,0,0,0,0,0,0
CCCCCCn1cnc2c(c1=O)c1nc3ccccc3nc1n2Cc1cccs1,0,0,0,0,2.33,0
SMILES,PMK inhibit,Spn DPM-DC inh,A340 absorber,Spn MK inh,Autofluor 339,NADH coupling
CCc1nn(C(C)C(=O)NC(C)CCc2ccco2)c(=O)c2cc3occc3n12 (stereo not drawn),27,0,0,0,0,0
COC(=O)c1cc2c(C)nn(-c3ccccc3)c2s1,0,0,0,0,0,0
CCC(=O)c1ccc(OCC(=O)Nc2nn3cnnc3s2)cc1,0,0,0,0,0,0
CC(C)Cn1c(SCC(=O)c2ccc(Cl)s2)nnc1-c1ccco1,0,0,0,0,0,0
Cc1c(C)c2cc(Cl)c(O)c(CN(C)C)c2oc1=O,0,-,0,0,2.3,0
CC(=O)C(C)Oc1cc(C)cc2oc(=O)c(C)c(C)c12 (stereo not drawn),0,-,0,0,3.6,0
c1ccc(N2CCN(Cc3ccsc3)CC2)nc1,0,0,0,0,0,0
COc1ccc2[nH]c(=O)c(CN(Cc3nnnn3Cc3ccccc3)CC3CCCO3)cc2c1 (stereo not drawn),0,0,0,0,2.1,0
Cc1ccc2c(c1)-c1cc(C)nn1C(c1ccc3c(c1)OCO3)N2 (stereo not drawn),0,0,0,0,0,0
CCOc1ccc2[nH]c(=O)c(CN(CCN3CCOCC3)Cc3nnnn3C(C)(C)CC)cc2c1,0,0,0,0,2.61,0
COC(=O)C1=CN(CC2CCCO2)C=C(C(=O)OC)C1c1cc(OC)c(OC)c(OC)c1 (stereo not drawn),0,-,0,0,2.1,0
COc1cccc(OCC(O)CO)c1 (stereo not drawn),0,0,0,0,0,0
CC(C)C1N=C2c3ccccc3N=C(SCC(=O)NCCc3ccc(S(N)(=O)=O)cc3)N2C1=O (stereo not drawn),0,0,0,0,2.4,0
CCOC(=O)N1CCN(c2c(-c3ccccc3)c3cc(Cl)ccc3[nH]c2=O)CC1,0,0,0,0,2.5,0
CCCn1cnc2c(c1=O)c1nc3ccccc3nc1n2Cc1ccccc1OC,0,0,0,0,0,0
Cc1cc(OCC(=O)N(C)C)c2c(-c3ccccc3)cc(=O)oc2c1,0,0,0,0,0,0
CCCn1c(C)nc2c(c1=O)c1nc3ccccc3nc1n2CCC1=CCCCC1,0,-,0,0,3.76,0
CCN1CCN(C(=O)c2cc3c(-c4ccc(Cl)cc4)nn(C)c3s2)CC1,0,0,0,0,0,0
Cc1cc(N2CCCCC2)n2ncc(-c3ccc(Cl)cc3)c2n1,0,-,0,0,3.7,0
Cc1nnc(NS(=O)(=O)c2ccc(N)cc2)s1,0,0,0,0,0,0
CSc1nc2nc(C)cc(-c3ccccc3)n2n1,0,0,0,0,0,0
COc1ccccc1C(=O)N1CCN(c2ccccn2)CC1,0,0,0,0,0,0
CC1=Nn2c(nnc2-c2ccc(F)cc2)SC1,0,0,0,0,0,0
COc1ccc(CCNC(=O)CC2Nc3ccccc3NC2=O)cc1OC (stereo not drawn),0,0,0,0,0,0
CC1=C(C#N)C(c2cccnc2)C2=C(CC(C)(C)CC2=O)N1 (stereo not drawn),0,-,0,0,2.1,0
CCCc1cc(=O)oc2cc(C)c3c(C)coc3c12,0,-,0,0,2.14,0
Cn1cccc1C(=S)N=P(C1CCCCC1)(N1CCOCC1)N1CCOCC1,0,0,0,0,0,0
O=S(=O)(c1cccc(-c2cn3cccnc3n2)c1)N1CCOCC1,0,-,0,0,3.8,0
CCC(=O)Nc1ccc(NC(=O)c2ccccn2)cn1,0,0,0,+,0,0
Cc1ccc(Cl)cc1NC(=O)Cn1cc2c(n1)CCCC2,0,0,0,0,0,0

# Screens as filed in PubChem.
